For seven molecules, outcome and AC50 results are on record in PubChem BioAssay (EPA / NIEHS).

Read-out in assay [1]: Monokine induced gamma interferon (MIG), CXCL9 (gene 4283)
The experiment in a line: BSK_3C_MIG: BioMAP Diversity Plus: 3C Assay for Monokine induced gamma interferon (MIG) Biomarker Activity (AID 2283021).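 On AC50: MIG protein level measured by immunoassay in the treated endothelial cultures.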 The settings on record: primary human endothelial cells (HUVEC); actives raise or lower the signal. The procedure, abridged:
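Endothelial primary cells (human umbilical vein) are dosed with test chemical in the 3C system. MIG levels are measured by ELISA at 24 h and fitted in both directions relative to DMSO.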

Assay [2] is described as follows: BSK_3C_SRB: Viability Assessment in the BioMAP Diversity Plus: 3C Assay (AID 2283023).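 Further: fitted both ways against DMSO so a hit may be signal rise or drop.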 Particulars: primary human endothelial cells (HUVEC). Put shortly: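 Overt cytotoxicity is gauged in parallel confluent HUVEC cultures by SRB total-protein staining at the time of biomarker measurement, 24 h after dosing. Gain or loss of signal is fitted versus DMSO.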
Read-out in assay [3]: Matrix Metallopeptidase 1 (MMP1), MMP1 (gene 4312)
Description: BSK_BE3C_MMP1: BioMAP Diversity Plus: BE3C Assay for Matrix Metallopeptidase 1 (MMP1) Biomarker Activity (AID 2283024). The settings on record: primary human bronchial epithelial cells; actives raise or lower the signal. The procedure, abridged:
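MMP1 signal, measured by ELISA after a 24 h chemical exposure of human primary bronchial epithelial cells, is analysed with bidirectional fitting using DMSO as negative control.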

Assay [4] can be described thus: BSK_3C_Vis: BioMAP Diversity Plus: 3C Assay for Morphology Visualization (AID 2283025).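 Further: fitted both ways so gain or loss versus DMSO counts.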 Particulars: primary human endothelial cells (HUVEC). The procedure, abridged:
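Morphology read by light microscopy serves as a background control for the multiplexed 3C assay in human umbilical vein endothelial cells, taken 24 h after dosing, with DMSO as the negative control and bidirectional curve fitting.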

Read-out in assay [5]: Pselectin, SELP (gene 6403)
Description: BSK_4H_Pselectin: BioMAP Diversity Plus: 4H Assay for Pselectin Biomarker Activity (AID 2283026). Particulars: primary human endothelial cells (HUVEC); actives raise or lower the signal. Put shortly:
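Endothelial primary cells (human umbilical vein) are dosed, incubated 24 h, and assayed for surface P-selectin by ELISA; responses in either direction are fitted relative to the DMSO negative control.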

A short description of assay [6]: BSK_4H_SRB: Viability Assessment in the BioMAP Diversity Plus: 4H Assay (AID 2283027).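 Further: cells exposed to compound for 24 h before staining.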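 On AC50: curves fitted both ways versus DMSO so AC50 may be loss or gain.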 The settings on record: primary human endothelial cells (HUVEC). Put shortly: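 HUVEC, 24 h post-dose; 10% TCA fix, 0.1% SRB stain, A560 nm. Total protein = overt cytotoxicity, parallel to biomarker read. Bidirectional fit vs DMSO baseline.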
Assay [7] is described as follows: BSK_BE3C_SRB: Viability Assessment in the BioMAP Diversity Plus: BE3C Assay (AID 2283028).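 On AC50: fitted both ways so AC50 may mark signal gain or loss versus DMSO.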 Particulars: primary human bronchial epithelial cells. The procedure, abridged: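 SRB total-protein staining (0.1%, after TCA fixation) of chemically dosed human bronchial epithelial primary cells at 24 h; DMSO serves as the negative control for bidirectional curve fitting.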

Read-out in assay [8]: Thrombomodulin, THBD (gene 7056)
Description: BSK_3C_Thrombomodulin: BioMAP Diversity Plus: 3C Assay for Thrombomodulin Biomarker Activity (AID 2283029). Particulars: primary human endothelial cells (HUVEC); actives raise or lower the signal. The procedure, abridged:
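Endothelial cells from umbilical vein are dosed with test chemical and incubated 24 h. Thrombomodulin is then quantified by ELISA, with DMSO serving as negative control and activity baseline.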

Read-out in assay [9]: Urokinase-type plasminogen activator receptor (uPAR), PLAUR (gene 5329)
Description: BSK_4H_uPAR: BioMAP Diversity Plus: 4H Assay for Urokinase-type plasminogen activator receptor (uPAR) Biomarker Activity (AID 2283030). Particulars: primary human endothelial cells (HUVEC); actives raise or lower the signal. The procedure, abridged: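 Endpoint derived via bidirectional curve fitting against DMSO baseline; readout was ELISA detection of uPAR on umbilical vein endothelial cells at 24 h post-treatment, with SRB-stained parallel cultures assessing cytotoxicity.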

Read-out in assay [10]: Vascular endothelial growth factor receptor 2 (Homo sapiens) (UniProt P35968)
Description: BSK_4H_VEGFRII: BioMAP Diversity Plus: 4H Assay for Vascular endothelial growth factor receptor 2 (VEGFR2) Biomarker Activity (AID 2283031).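 On AC50: cell-surface VEGFR2 protein level quantified by ELISA.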 The settings on record: primary human endothelial cells (HUVEC); actives raise or lower the signal. The procedure, abridged:
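In this multiplexed HUVEC system, biomarker ELISA was performed after 24 h chemical exposure. Parallel SRB staining (TCA fixation, 560 nm) tracked cytotoxicity; DMSO served as baseline.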

Read-out in assay [11]: Human Leukocyte Antigen - DR isotype (HLADR), HLA-DRA (gene 3122)
Description: BSK_BE3C_HLADR: BioMAP Diversity Plus: BE3C Assay for Human Leukocyte Antigen - DR isotype (HLADR) Biomarker Activity (AID 2283032). The settings on record: primary human bronchial epithelial cells; actives raise or lower the signal. The procedure, abridged: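 Chemicals are dosed onto BE3C bronchial epithelial cultures of human origin and left 24 h. HLA-DR is then measured by ELISA, and the endpoint is fitted in both directions using DMSO as the activity baseline.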

Read-out in assay [12]: Vascular cell adhesion molecule 1 (VCAM1), VCAM1 (gene 7412)
The experiment in a line: BSK_4H_VCAM1: BioMAP Diversity Plus: 4H Assay for Vascular cell adhesion molecule 1 (VCAM1) Biomarker Activity (AID 2283033).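 On outcome: cell-surface VCAM-1 protein measured by ELISA.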 The settings on record: primary human endothelial cells (HUVEC); actives raise or lower the signal. Put shortly: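 Chemicals are added to primary human umbilical vein endothelial cells. After 24 h, VCAM-1 levels are measured by ELISA. Values come from bidirectional fitting referenced to DMSO.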

Read-out in assay [13]: Interferon-gamma inducible Protein 10 (IP10), CXCL10 (gene 3627)
The experiment in a line: BSK_BE3C_IP10: BioMAP Diversity Plus: BE3C Assay for Interferon-gamma inducible Protein 10 (IP10) Biomarker Activity (AID 2283034). Particulars: primary human bronchial epithelial cells; actives raise or lower the signal. Put shortly: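 IP-10 quantified by ELISA serves as the endpoint. Cells: primary human bronchial epithelium, read 24 h after compound addition. Activity is derived by bidirectional fitting with DMSO as negative control.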

Read-out in assay [14]: Monokine induced gamma interferon (MIG), CXCL9 (gene 4283)
The experiment in a line: BSK_BE3C_MIG: BioMAP Diversity Plus: BE3C Assay for Monokine induced gamma interferon (MIG) Biomarker Activity (AID 2283035).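 On outcome: MIG protein measured by ELISA in BE3C cultures after 24 h of dosing.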 The settings on record: primary human bronchial epithelial cells; actives raise or lower the signal. Put shortly: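 Dose cells (human primary bronchial epithelial), incubate 24 h, quantify MIG by ELISA, then fit concentration–response in both directions relative to DMSO control.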

Read-out in assay [15]: Transforming growth factor beta 1 (TGFb1), TGFB1 (gene 7040)
Description: BSK_BE3C_TGFb1: BioMAP Diversity Plus: BE3C Assay for Transforming growth factor beta 1 (TGFb1) Biomarker Activity (AID 2283036;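 on outcome: TGF-b1 protein level measured by ELISA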). Particulars: primary human bronchial epithelial cells; actives raise or lower the signal. Put shortly:
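Bronchial epithelial primary cells are treated with test chemical, then TGF-b1 is quantified by ELISA after 24 hours. Values derive from bidirectional fitting against DMSO, with cytotoxicity checked by SRB staining in parallel cultures.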

Read-out in assay [16]: Plasminogen activator inhibitor-1 (PAI1), SERPINE1 (gene 5054)
The experiment in a line: BSK_BE3C_PAI1: BioMAP Diversity Plus: BE3C Assay for Plasminogen activator inhibitor-1 (PAI1) Biomarker Activity (AID 2283037). Particulars: primary human bronchial epithelial cells; actives raise or lower the signal. Put shortly:
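Values derive from bidirectional fitting against DMSO baseline of PAI-1 levels, measured by ELISA in human bronchial epithelial cells 24 h after compound addition.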

Read-out in assay [17]: urokinase plasminogen activator (uPA), PLAU (gene 5328)
The experiment in a line: BSK_BE3C_uPA: BioMAP Diversity Plus: BE3C Assay for urokinase plasminogen activator (uPA) Biomarker Activity (AID 2283038).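 On outcome: uPA protein level quantified by ELISA in cell cultures; uPA read one day after compound addition.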 Particulars: primary human bronchial epithelial cells; actives raise or lower the signal. Put shortly:
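Using confluent primary human lung bronchial epithelial cultures, we dosed chemicals, waited 24 h, then ran a uPA ELISA, fitting bidirectionally against DMSO.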

Read-out in assay [18]: Urokinase-type plasminogen activator receptor (uPAR), PLAUR (gene 5329)
The experiment in a line: BSK_BE3C_uPAR: BioMAP Diversity Plus: BE3C Assay for Urokinase-type plasminogen activator receptor (uPAR) Biomarker Activity (AID 2283039).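 On outcome: uPAR protein level measured by ELISA on the cells; cells exposed to compound for one day before measurement.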 The settings on record: primary human bronchial epithelial cells; actives raise or lower the signal. The procedure, abridged: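 Steps: dose human primary bronchial epithelial cells, incubate 24 h, measure uPAR by ELISA, then fit gain- or loss-of-signal response bidirectionally relative to DMSO.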

Read-out in assay [19]: Interleukin-6 (IL6), IL6 (gene 3569)
Description: BSK_CASM3C_IL6: BioMAP Diversity Plus: CASM3C Assay for Interleukin-6 (IL6) Biomarker Activity for (AID 2283040). The settings on record: primary human coronary artery smooth muscle cells; actives raise or lower the signal.

The source holds several records for some structures; these can differ, active in one and inactive in another. Active and inactive are the calls of the source. How the source made its calls: active means hit-call score of the fitted dose curve at least 0.9, where 1 is the maximum; inactive means score below 0.9.

In general, AC50 refers to the concentration at which the activity in the assay is half-maximal.

Consider `COCC(C)N(C(=O)CCl)c1c(C)csc1C` (stereo not given), for which the result in [1], in [2], in assay [3], in assay [4], in assay [5] and in assay [6] was inactive. Moreover, the outcome in [7], in [8], in assay [9], in assay [10], in assay [11] and in assay [12] was inactive. Further, the result in [13], in assay [14], in assay [15], in assay [16], in assay [17] and in assay [18] was inactive. Also, in [19], the result was inactive. In addition, the AC50 was 39 µM (active) in assay [4] and 14.6 µM (active) in assay [5].
Regarding `Nc1cnn(-c2ccccc2)c(=O)c1Cl`, the outcome in [1], in assay [2], in assay [3], in [5], in assay [6] and in assay [7] was inactive. The result in assay [8], in assay [9], in assay [10], in [11], in [12] and in assay [13] was inactive. In addition, the outcome in assay [14], in assay [15], in [16], in assay [17], in assay [18] and in assay [19] was inactive. In addition, in [4], the concentration at half-maximal activity (AC50) is 39 µM (active).
Consider `CCN(CC)c1nc(C)cc(OP(=S)(OC)OC)n1`, for which the outcome in [1], in assay [4], in [5], in assay [6], in [7] and in assay [8] was inactive. The result in assay [9], in assay [10], in assay [12], in assay [13], in [14] and in assay [15] was inactive. In addition, the result in assay [16], in assay [17], in [18] and in assay [19] was inactive. In addition, the AC50 in assay [2] is 29.4 µM (active); in [3], 20 µM (active); in [11], 20 µM (active).
With `CS(=O)(=O)c1ccc(C(=O)C2C(=O)CCCC2=O)c([N+](=O)[O-])c1`, the result in [1], in assay [2], in [3], in [4], in assay [5] and in assay [6] was inactive. The result in assay [7], in [8], in assay [9], in assay [10], in assay [11] and in [12] was inactive. The outcome in [13], in assay [14], in assay [15], in assay [16], in assay [17] and in [18] was inactive. Further, in [19], the outcome was inactive.
For the molecule `CCOc1cc(C(C)(C)C)ccc1C1COC(c2c(F)cccc2F)=N1` (stereo not given), the AC50 is 32.1 µM (active) in [1]; 15.1 µM (active) in [2]; 10.3 µM (active) in assay [3]; 22 µM (active) in [4]; 22.2 µM (active) in [5]; 27.6 µM (active) in [6]. Moreover, the AC50 in assay [7] is 20 µM (active); in assay [9], 33 µM (active); in [10], 22.8 µM (active); in assay [11], 14.3 µM (active); in assay [12], 37.4 µM (active); in [13], 16.3 µM (active). In addition, the results for the AC50 in assay [16], in assay [17] and in assay [18] were 19 µM (active), 20 µM (active) and 6.6 µM (active), respectively. Also, the result in assay [8], in assay [14], in assay [15] and in assay [19] was inactive.
Take `CCCC(=NOCC)C1=C(O)CC(CC(C)SCC)CC1=O` (stereo not given): the result in assay [1], in assay [2], in assay [3], in assay [5], in assay [6] and in assay [7] was inactive. For the same molecule, the result in assay [8], in assay [9], in [10], in assay [11], in [12] and in assay [13] was inactive. Also, the outcome in assay [14], in [15], in assay [16], in assay [17], in assay [18] and in [19] was inactive. In [4], the AC50 is 39 µM (active).
`CCCCOCN(C(=O)CCl)c1c(CC)cccc1CC`: the concentration at half-maximal activity (AC50) in assay [1] was 32.9 µM (active); in assay [2], 28.5 µM (active); in assay [3] it was 33.2 µM (active); in [4], 29.4 µM (active); in [5] it was 21.9 µM (active); in assay [6], 28.2 µM (active). In addition, the half-maximal activity concentration (AC50) was 31.1 µM (active) in assay [7]; 8.66 µM (active) in assay [8]; 38.8 µM (active) in assay [9]; 31.1 µM (active) in assay [10]; 29.8 µM (active) in assay [11]; 28.9 µM (active) in [12]. The AC50 is 35.5 µM (active) in assay [13]; 36.5 µM (active) in [14]; 31.9 µM (active) in assay [15]; 30.7 µM (active) in assay [16]; 31.4 µM (active) in assay [17]; 32.2 µM (active) in assay [18]. Further, the AC50 in assay [19] was 4.92 µM (active).
